In the library only some 7.3% were active in any assay of this set; here they are far more common.
KinaseGlo FLuc: Counterscreen for Luciferase (Kinase-Glo TM) Inhibition; Luciferin 4-monooxygenase (Photuris pensylvanica), Q27757; Kinase-Glo luciferase, ATP luminescence, 8 min; Potency, µM (titrated, usually from 38.3 µM), for the others: top-dose activity change, negative = inhibition, hits mostly inhibitors; 200,000 tested, 0.28% active; AID 1379, 2008; also: % is scaled to controls: 0 for no effect and ±100 for the full control effect; nearly all actives have a fitted effect of over 60% in size
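Inhibition of Kinase-Glo luciferase light generation was assessed at 10 uM ATP in pH 7.2 imidazole buffer, with luminescence measured after eight minutes at ambient temperature.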
Rab9 prom act: qHTS Assay for Rab9 Promoter Activators; Huh7 Rab9 promoter-luciferase reporter, luminescence, 24 h; AID 485297, 2010; 320,000 tested, 2.8% active; Potency, µM (titrated, usually from 9.22 µM), for the others: at the highest dose activation, negative = inhibition, actives largely listed as activators; also: % of control where 0% means no effect; nearly all actives have a fitted effect of over 60% in size
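Luciferase signal after 10 min detection reagent at ambient indicates Rab9 promoter upregulation; stably transfected Huh7 cells were treated 24 h with compound in DMSO at 37 °C, 5% CO2.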
FLuc modulator: qHTS profiling assay for firefly luciferase inhibitor/activator using purifed enzyme and Km concentrations of substrates (counterscreen for miR-21 project); Luciferin 4-monooxygenase (Photinus pyralis), P08659; purified FLuc, Km substrates, luminescence inhibition; Potency, µM (titrated, usually from 57.5 µM), for the others: at the highest dose activity change, negative = inhibition, actives largely listed as inhibitors; 360,000 tested, 6.9% active; AID 588342, 2011;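 also: plate controls were vehicle for no effect and reference inhibitor for full effect; nearly all actives have a fitted effect of over 55% in size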
Target sequence (P08659 whole entry, looked up): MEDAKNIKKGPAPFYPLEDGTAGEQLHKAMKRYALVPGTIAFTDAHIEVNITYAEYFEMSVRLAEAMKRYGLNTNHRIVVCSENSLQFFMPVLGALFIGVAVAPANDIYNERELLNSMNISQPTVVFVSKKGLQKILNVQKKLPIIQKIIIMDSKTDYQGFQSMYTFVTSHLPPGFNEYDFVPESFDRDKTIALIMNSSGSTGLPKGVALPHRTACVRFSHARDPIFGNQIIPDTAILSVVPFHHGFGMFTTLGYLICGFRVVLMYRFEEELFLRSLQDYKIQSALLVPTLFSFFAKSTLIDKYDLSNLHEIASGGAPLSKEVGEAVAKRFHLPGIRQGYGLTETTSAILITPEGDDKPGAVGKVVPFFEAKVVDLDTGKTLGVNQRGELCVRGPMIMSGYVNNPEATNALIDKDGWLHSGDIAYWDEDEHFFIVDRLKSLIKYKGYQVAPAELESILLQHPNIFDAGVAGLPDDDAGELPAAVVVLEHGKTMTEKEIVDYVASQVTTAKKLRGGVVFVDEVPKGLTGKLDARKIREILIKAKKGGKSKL
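Biochemical qHTS of compounds, final roughly 60 µM downward over six points, against 10 nM purified firefly luciferase using Km concentrations of substrates (10 uM D-luciferin, 10 uM ATP) in Tris acetate pH 7.5 buffer; luminescence output.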
SMN2 splice enh: qHTS Assay for Enhancers of SMN2 Splice Variant Expression; HEK293 SMN2-luciferase splicing reporter, luminescence, 30-36 h; Potency, µM (titrated, usually from 46.1 µM), inactives show at the top dose activity change, positive = activation, most hits filed as activators; 210,000 tested, 2.8% active; also: % of control where 0% means no effect; nearly all actives have a fitted effect of over 55% in size
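HEK293 cells carry an SMN2 minigene-luciferase reporter in which exon 7 inclusion puts luciferase in frame. Cells were seeded at 2000 cells/well, attached for 10-12 hours, then exposed to compounds for 30-36 hours at 37C before ONE-Glo luminescence.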
NPC1 prom act: qHTS Assay for NPC1 Promoter Activators | Huh7 NPC1 promoter luciferase reporter, 24 h | Potency, µM (doses to about 9.22 µM), for inactives: at the highest dose activation, usual class: activators | 320,000 tested, 2.4% active; also: % of control where 0% means no effect; nearly all actives have a fitted effect of over 60% in size
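Compounds in DMSO were transferred onto Huh7 NPC1-luciferase reporter cells pre-incubated 2 h; after 24 h at 37 °C, Amplite reagent was dispensed and luminescence recorded 10 min later.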
Active calls of the source: *; ? = inconclusive; nt = no result given; [ ] = dose if it differs, or a comment. Calls follow the shape of the dose curve; as a rule, active = well fitted curve in the direction sought with a large enough effect; inconclusive = small, poorly fitted or top-dose-only effect, or another doubt; inactive = no such curve, though single readings can be large; an effect the other way counts as inactive or inconclusive. Potency is read from the fitted curve at half-maximal effect.

SMILES	KinaseGlo FLuc	Rab9 prom act	FLuc modulator	SMN2 splice enh	NPC1 prom act
Cc1ccc(C(=O)N/N=C/c2ccc(S(=O)(=O)O)o2)c(Cl)c1	15.2%	-19.6%	15.1µM*	9.2%	-2.4%
COc1ccc(-c2cc(C(=O)Nc3ccccc3N3CCOCC3)c3ccccc3n2)cc1OC	2.6%	1.9%	?	-58.3%	-7.5%
Cc1ccc(/C=C/C(=O)N2CCC(Cc3ccccc3)CC2)cc1	-5.4%	-4.5%	21.3µM*	-7.8%[1.84 µM]	0.4%
Fc1ccc(-c2cc(-c3cccs3)cc(-c3ccccc3)n2)cc1	nt	-7.8%	-4.5%	nt	-0.3%
O=S(=O)(Nc1ccc(-c2cn3c(n2)SCC3)cc1)c1cccs1	6.9%	-9.2%	-16.6%	-24.8%	-0.8%
Cc1nnc(SCC(=O)Nc2ccccc2NC(=O)CSc2nnc(C)s2)s1	0.0%	nt	-1.4%	-9.8%	nt
NC(=O)CSc1nc(C2CC2)nc2sc3c(c12)CCCC3	-22.2%	2.51µM*	1.51µM*	nt	2.82µM*
CCCN=C(C)C1=C(O)c2ccccc2C1=O	-0.9%	?	21.3µM*	12.6µM*	?
CCCOc1ccc(C(=O)CCC(=O)OCC(=O)Nc2ccc(OCC)cc2)cc1	nt	-0.1%	-3.2%	nt	-2.2%
Cc1ccccc1-c1noc(-c2cccnc2N(C)Cc2ccc(Cl)cc2)n1	nt	nt	-5.2%	nt	nt
CCOC(=O)c1c(NC(=O)c2cccs2)sc2c1CCN(C(=O)OCC)C2	1.1%	1.4%	-3.5%	?	-3.2%
Cc1nn(-c2ccccc2)c(C)c1/C=N/NC(=O)CSc1nnc(SCc2ccc(Cl)cc2)s1	0.6%	20.0%	9.53µM*	-0.4%	13.4%
Cc1cc(/C=C2/C(=O)NN(c3ccccc3)C2=O)c(C)n1-c1ccc(O)cc1	-11.2%	2.51µM*	0.151µM*	-77.5%	?
c1ccc(CCNc2nc(-c3cccnc3)cs2)cc1	1.4%	?	15.1µM*	?	?
O=C(COc1ccccc1)NC1=NCCS1	-23.9%	-1.6%	7.57µM*	-27.8%	-4.6%
CC(C)OC(=O)Nc1ccc2c(c1)N(C(=O)N1CCN(C)CC1)c1ccccc1CC2	nt	?	6.01µM*	nt	?
Cc1[nH]n(-c2ccc([N+](=O)[O-])cc2)c(=O)c1C=NCCN1CCN(C(=O)C(C)C)CC1	10µM*	-2.0%	-2.6%	-35.6%	-3.4%
CC(=O)c1cccc(NC(=O)CSc2n[nH]c(-c3ccncc3)n2)c1	nt	-12.3%	?	nt	1.3%
Cc1c(-c2ccccc2)[nH]n2c(=O)c3c(nc12)CCCC3	-4.5%	?	15.1µM*	11.2µM*	?
COc1cc(NC(=O)Nc2cccc(Cl)c2)c(C(=O)O)cc1OC	nt	-2.7%	26.9µM*	nt	-7.2%
CCN1CCN(c2cc3c(nn2)Oc2ccccc2N3C)CC1	-2.2%	?	16.9µM*	15.8µM*	28.6%
O=C(OCc1nc2ccccc2s1)c1cnccn1	-7.4%	4.0%	10.7µM*	-4.0%	-2.1%
CC(=O)N(Cc1cccnc1)c1cccc(-c2nc3ccccc3s2)c1	-2.0%	-16.6%	-15.4%	nt	3.5%
CCNc1oc(-c2cccc3ccccc23)nc1C#N	1.0%	nt	?	-4.5%	nt
CCOc1ccc(OCc2cccc(C(=O)O)c2)cc1	11.2µM*	-25.4%	0.0169µM*	0.0316µM*	-22.2%
SMILES	KinaseGlo FLuc	Rab9 prom act	FLuc modulator	SMN2 splice enh	NPC1 prom act
CCc1nn(CC(=O)NCCc2ccc(SC)cc2)c(=O)c2cc3sccc3n12	nt	nt	-4.6%	-5.5%	nt
O=C(C1CCN(S(=O)(=O)c2ccc(Br)s2)CC1)N1CCN(c2cccc(C(F)(F)F)c2)CC1	nt	nt	-5.1%	-21.8%	nt
N#Cc1sc2nc3c(cc2c1N)CCCC3	-0.1%	-3.6%	13.5µM*	-8.8%	14.3%
COc1ccc(N2CCN(C(=O)c3cc4c(=O)n(Cc5cccs5)ccc4nc3C)CC2)cc1	nt	nt	-6.6%	nt	nt
CCOC(=O)c1cn2nc(N3CCCCC3)ccc2n1	nt	0.126µM*	0.953µM*	nt	0.316µM*
CCOC(=O)c1ccc(COc2ccc(C(C)C)cc2)o1	nt	0.501µM*	15.1µM*	nt	0.631µM*
Brc1ccccc1-c1nnc(CSc2nnc3sc4ccccc4n23)o1	-3.3%	3.98µM*	?	-0.1%	13.7%
CCOCC(=O)Nc1nnc(C2CCCCC2)s1	2.6%	?	?	12.6µM*	?
Cc1ccc(NC(=O)c2scc3c2CCCC3)cc1	-15.0%	1.78µM*	0.477µM*	1.41µM*	3.98µM*
CCCC(=O)Nc1ccc(N2CCCCC2)cc1	-0.5%	?	?	?	?
Cn1ccc2cc(-c3ccc4ncnc(NCc5cccc(F)c5)c4c3)ccc21	nt	-4.6%	?	nt	-1.6%
COc1ccc(Nc2nc(-c3sc(NC(C)=O)nc3C)cs2)cc1	-0.7%	-0.1%	?	-8.3%	-6.5%
CC(C)CC(=O)n1nc(-c2ccco2)nc1NCc1ccc(Cl)cc1	nt	nt	2.6%	1.9%	nt
Cc1ccc(N(CC(=O)N2CCN(c3cc(C)ccc3C)CC2)S(=O)(=O)c2c(C)nn(C)c2C)cc1	nt	nt	-8.0%	-16.7%	nt
O=C(Nc1ccccc1)NC1CCCCC1	-3.6%	?	?	?	21.3%
Cc1nnc(SCC(=O)Nc2nsc(-c3ccc(C(C)(C)C)cc3)n2)s1	-3.1%	1.41µM*	10.7µM*	11.2µM*	1.41µM*
CCCCN(C(=O)CSc1nnnn1C)c1c(N)n(Cc2ccccc2)c(=O)[nH]c1=O	nt	-4.4%	5.4%	nt	-2.7%
CC1Cc2cc(/C(O)=C3/C(=O)C(=O)N(CCN4CCOCC4)C3c3cccc(O)c3)ccc2O1 (centres undefined)	-1.8%	0.3%	21.3µM*	6.4%	-1.9%
CC(C)NC(=O)C1CCC(Cn2c(=O)c3sccc3n(CC(=O)NCc3ccccc3)c2=O)CC1 (centres undefined)	nt	nt	1.5%	nt	nt
CCOc1ccc(CCNC(=O)CCCn2c(=O)c3cccn3c3cccnc32)cc1	nt	nt	-2.0%	nt	nt
COc1ccc(-c2cc3nc(-c4ccc(C)cc4)cc(C(F)(F)F)n3n2)cc1	nt	nt	-3.9%	4.6%	nt
O=C(N/N=C/c1ccco1)C1CC1c1ccccc1 (centres undefined)	-0.5%	-7.0%	0.0%	-1.9%	1.1%
COc1ccc2nc(NC(=O)c3ccco3)sc2c1	nt	0.112µM*	0.536µM*	nt	0.316µM*
COc1ccc(-c2cn3c(C)c(C(=O)Nc4cccc(C)n4)sc3n2)cc1	-2.0%	2.4%	12µM*	?	0.4%
C#CCN(C)CCCOc1ccc(Cl)cc1Cl	-2.5%	?	13.5µM*	14.7%	?
Cc1cccc(-c2nnc(SCCC(=O)O)o2)c1	nt	nt	10.7µM*	-14.6%	nt
COCCCNS(=O)(=O)c1cc(-c2onc(C)c2C)ccc1OC	nt	nt	-6.3%	nt	nt
COc1ccc(/C=C2/CCc3ccccc3C2=O)cc1OC	1.2%	-1.5%	3.38µM*	-51.6%	2.9%
CCn1nc(C(=O)Nc2ccc3nc(C)sc3c2)c2ccccc2c1=O	-3.8%	1.0%	?	3.98µM*	4.7%
Cc1cc(C)cc(NC(=O)CSCc2cc(=O)c3ccc(C)c(C)c3[nH]2)c1	nt	nt	-0.8%	nt	nt

Source: PubChem BioAssay
